Screening data (PubChem)
Most compounds without a hit are left out; they make up all but 15% or so of the library.
Sm TGR inh – qHTS Assay for the Inhibitors of Schistosoma Mansoni Peroxiredoxins; Schistosoma mansoni thioredoxin glutathione reductase (TGR), Q962Y6; purified TGR, DTNB reduction, TNB absorbance 405 nm; Potency, µM (series often up to 114 µM), for the others: at the highest dose activity change, negative = inhibition, most hits filed as inhibitors; 3% of 360,000 active; AID 485364, 2010; note: potency is the fitted concentration of half-maximal effect; % is set by controls: 0 for no effect and ±100 for the full control effect; nearly all actives have a fitted effect of over 60% in size
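Kinetic colorimetric format: TGR-catalysed, NADPH-driven DTNB reduction monitored via TNB absorbance. Enzyme dispensed at 20 nM; compound exposure 15 min at room temperature before reaction start.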
HCV inh – qHTS Assay for Inhibitors of Hepatitis C Virus (HCV); Potency, µM (top dose mostly 41.8 µM), without a hit: at the top dose activity change, negative = inhibition, actives largely listed as inhibitors; Huh7.5.1 HCVcc-Cre infection, luciferase reporter, 44 h; 3.4% of 340,000 active; note: potency is the fitted concentration of half-maximal effect; % is set by controls: 0 for no effect and ±100 for the full control effect
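Infectious HCVcc-Cre (~0.5 moi) was added to cells just after compound, with cells seeded 4 h earlier at 1,000 per well. Luciferase activity after 44 h culture reported infection; substrate was incubated 15 min at room temperature before reading.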
Pf growth 48h – Primary qHTS for delayed death inhibitors of the malarial parasite plastid, 48 hour incubation; P. falciparum luciferase growth in erythrocytes, 48 h; Potency, µM (highest dose often 28.7 µM), without a hit: at the top dose activity change, negative = inhibition, usual class: inhibitors; 5.9% of 310,000 active; note: potency is the fitted concentration of half-maximal effect; % is set by controls: 0 for no effect and ±100 for the full control effect
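Luciferase-expressing parasites in RBCs, 2% Hct / 0.1% parasitemia final; RPMI 1640 + 0.5% Albumax; 37 C, 5% CO2, one generation; luminescence read-out, lower signal = inhibition.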
SARS PLP yeast – qHTS of Yeast-based Assay for SARS-CoV PLP; S. cerevisiae expressing SARS-CoV PLpro, growth rescue; Potency, µM (titrated, usually from 32.9 µM), for the others: at the top dose activity, positive = growth rescue, usual class: activators; 0.19% of 330,000 active; AID 485353, 2010; calls by dose curve; note: potency is the fitted concentration of half-maximal effect; 0% is about no effect; nearly all actives have a fitted effect of over 55% in size
Pf growth 96h – Primary qHTS for delayed death inhibitors of the malarial parasite plastid, 96 hour incubation; P. falciparum luciferase reporter growth, 96 h; Potency, µM (titrated, usually from 28.7 µM), for the others: at the highest dose activity change, negative = inhibition, usual class: inhibitors; AID 504834, 2011; 6.9% of 320,000 active; note: potency is the fitted concentration of half-maximal effect; % is set by controls: 0 for no effect and ±100 for the full control effect
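96 h incubation, 37 C, 5% CO2, of luciferase-reporter P. falciparum-infected RBCs (2% hematocrit, 0.05% parasitemia final) with test compounds; endpoint luminescence.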
HCMV antiviral – qHTS Assay for inhibitors of the human cytomegalovirus (HCMV); HFF cells, HCMV-luciferase reporter, 72 h; hits give low values; activity change, negative = inhibition, % at 57.5 µM; 4.5% of 410,000 active; in the data active = activity change below about -60%; inconclusive = no clear call, values can overlap the other calls; inactive = above about -39%; note: % is set by controls: 0 for no effect and ±100 for the full control effect
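Two compound doses tested in HFFs infected with HCMV-luciferase, MOI 1 PFU/cell, 72 h at 37C. Lysate luminescence read with OneGlo; data normalized against buffer-only and 10uM Salinomycin inhibitor controls.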
Numbers without * were called inactive; ? = inconclusive; / = not tested or not shown; [ ] = dose if it differs, or a comment. Unless noted, calls come from the whole dose curve; as a rule, active = well fitted curve in the direction sought with a large enough effect; inconclusive = small, poorly fitted or top-dose-only effect, or another doubt; inactive = no such curve, though single readings can be large; an effect the other way counts as inactive or inconclusive.

SMILES	Sm TGR inh	HCV inh	Pf growth 48h	SARS PLP yeast	Pf growth 96h	HCMV antiviral
Cc1cc(=O)[nH]c(N/N=C/c2c(F)c(F)c(F)c(F)c2F)n1	12%	18%	/	0%	3%	45
COC(=O)C1=C(O)/C(=C\c2ccc(CNC(=O)C(=O)Nc3ccc(C)c(C)c3)o2)N=C1C	32µM*	8%	/	6%	33%	-6
O=C(NCc1ccccc1)c1ccc(CSc2nc3cccnc3n2Cc2cccc(F)c2)cc1	4%	/	/	/	/	-67*
COc1ccc(OC)c(NC(=O)Cn2cc(C(=O)c3cccs3)c3ccccc32)c1	8%	/	/	/	/	?
Nc1c(C(=O)NCc2ccc(Cl)cc2)sc2nc3c(c(C(F)(F)F)c12)CCC3	0%	/	?	-9%	32%	?
Cc1c(C(=O)N(C)Cc2cccc(F)c2)oc2c(Cl)cccc12	1%	-16%	-1%	-18%	?	-29
CNC(=O)c1c(NC(=O)c2ccco2)sc2c1CCCC2	-21%	14µM*	20%	-17%	15%	48
O=C(CCc1nc2ccccc2c(=O)[nH]1)NNC(=O)c1ccc(F)cc1	7%	17%	10%	-2%[6.58 µM]	-16%	3
CCC1CN(C(=O)N2CCC(C(=O)NCc3ccco3)CC2)c2cc(C)ccc2O1 (stereo unspecified)	?	?	-24%	23%	13µM*	3
CCC(Sc1nc2sc(C(=O)OC)c(C)c2c(=O)n1N)C(=O)NCC1CCCO1 (stereo unspecified)	-30%	5%	?	6%	4.7µM*	-1
Cc1nc(-c2cccc(NC(=O)c3ccco3)c2)cs1	-4%	-28%	?	?	-22%	-87*
O=C(/C=C/c1ccc(Cl)cc1Cl)Nc1ccncc1	7%	?	21%	-20%	-5%	-4
Cc1ccc(S(=O)(=O)C2(C(=O)N3CCN(C4CCCCC4)CC3)CC2)cc1	-22%	-14%	-4%	-2%	120%	25
CCOc1ccc(-n2cc(C(=O)Nc3ccccc3OCC)c3cc(OC)c(OC)cc3c2=O)cc1	-2%	/	/	/	/	-3
COc1cccc(NC(=O)N[C@H]2CC[C@@]34CCCN3C(=O)CCC[C@H]4C2Cc2ccccc2)c1 (stereo partly specified)	/	/	/	/	/	-4
Clc1ccc(-c2nnc3c4ccccc4nc(N4CCOCC4)n23)cc1Cl	3%	6%	-11%	-7%	?	-90*
CCc1cccc2c1NC(=O)[C@]21[C@@H]2C(=O)N(Cc3ccccc3)C(=O)[C@@H]2[C@@H]2CCCN21	?	-6%	9.3µM*	-1%	-2%[5.75 µM]	-22
Cc1ccc([C@H]2C(C(=O)O)=CCN2S(=O)(=O)c2ccc(C)cc2)cc1	/	/	/	/	/	2
COc1ccccc1NC(=O)CSc1nnc(-c2ccccn2)n1Cc1ccco1	40µM*	-8%	?	12%	12µM*	-5
CCCCC(c1nnnn1Cc1ccco1)N1CCN(c2nc3ccccc3s2)CC1 (stereo unspecified)	?	?	9.3µM*	-9%	/	-21
O=C(CN(c1ccccc1)S(=O)(=O)c1ccccc1[N+](=O)[O-])NN=C1CCCCCCC1	7%	-2%	?	3%	-19%	-28
Cc1ccc(S(=O)(=O)NCCc2ccncc2)cc1C	6%	23%	35%	-1%	6%	-6
CCCCn1c(SCC(=O)Nc2cc(NC(=O)c3ccco3)ccc2C)nc2ccccc2c1=O	?	?	/	1%	?	-76*
CC(C)Oc1cccc(C(=O)Nc2ccc3oc(-c4ccccc4)nc3c2)c1	7%	/	/	/	/	-33
COC(=O)c1cc(C(=O)c2cccc(Cl)c2Cl)cn1C	1%	-14%	37%	1%	-10%	?
SMILES	Sm TGR inh	HCV inh	Pf growth 48h	SARS PLP yeast	Pf growth 96h	HCMV antiviral
CSc1ccc(S(=O)(=O)N2CCC(C(=O)NC3CC3)CC2)cc1	-16%	7%	4.1µM*	1%	-9%	18
Cc1ccc(NS(=O)(=O)c2ccc(C(=O)N3CCC3)cc2)cc1	1%	?	?	-6%	-1%	-17
CCOc1ccccc1N1CC(C(=O)Nc2cc(Cl)ccc2-n2cncn2)CC1=O (stereo unspecified)	0%	-7%	18%	4%	9%	-14
COc1ccccc1Nc1nc(-c2ccccc2)nc2ccccc12	19%	10µM*	6%	-2%	-1%	?
COc1ccc(N2CCN(C(c3ccccc3OC)c3nnnn3Cc3ccco3)CC2)cc1 (stereo unspecified)	-8%	-7%	?	-17%	?	-7
O=C(Cn1cc([N+](=O)[O-])cn1)NCCc1nc2ccccc2[nH]1	22%	9%	19%	0%	9.3µM*	-18
O=C(NNC(=O)c1ccccc1OCc1ccc(F)cc1)c1ccccc1O	-11%	6.3µM*	?	8%	8.3µM*	-95*
COc1ccc(CNC(=O)CC(C)CC2=NS(=O)(=O)c3ccccc3N2)cc1 (stereo unspecified)	-9%	-5%	-3%	3%	4%	-1
C/C=C\C(=O)Nc1cccc(C2=NOC3(C2)C[C@@H](C(N)=O)N(C(=O)C2(C)CC2)C3)c1 (stereo partly specified)	-1%	0%	24%	1%	20%	16
NC(=O)c1c(NC(=O)C2COc3ccccc3O2)sc2c1CCN(Cc1ccccc1)C2 (stereo unspecified)	-3%	?	-14%	1%	-12%	2
CC(C)(C)c1ccc2c(c1)OC(C(=O)N/N=C\c1ccc[nH]1)CO2 (stereo unspecified)	6%	1µM*	?	-11%	33%	-39
CC(C)c1ccc(S(=O)(=O)/N=C2/C=CC(=O)c3ccccc32)cc1	8.9µM*	/	8.3µM*	-6%	58%	/
CC(=O)N1CCN(C(=S)Nc2ccc(SC(F)F)cc2)CC1	2%	29%	2%	-1%	6%	-76*
COc1ccc(OC)c2sc(N(CCCN(C)C)C(=O)CCS(=O)(=O)c3ccccc3)nc12	3.2µM*	?	?	-4%	20%	16
Cc1cccc2cc(CN(Cc3nnnn3C3CCCC3)C3CCCCC3)c(=O)[nH]c12	/	-2%	/	/	/	-25
CC[C@H](C)C(C(=O)N1CCN(C(=O)OC(C)(C)C)CC1)n1cc(C(CC(C)C)NC(=O)OC(C)(C)C)nn1 (stereo partly specified)	-3%	11%	?	0%	2.3µM*	12
CCCn1c(=N)n(CC(=O)C(C)(C)C)c2ccccc21	-7%	?	?	1%	?	-26
CCN(CC)S(=O)(=O)c1ccc(N2CCOCC2)c(NC(=O)CC(C)(C)C)c1	2%	-2%	?	0%	?	21
COc1cccc(NC(=O)CN(c2cccc(OC)c2)S(C)(=O)=O)c1	0%	19%	0%	0%	-22%	-20
COc1ccc(S(=O)(=O)N2CCC[C@H]2C(=O)N2CCC[C@H]2C(=O)N[C@H](C)c2ccccc2)cc1C	/	/	/	/	/	2
